{"source": "PubChem BioAssay AID1981", "about": "(Southern Research Specialized Biocontainment Screening …, 2009)", "note": "Among all 2,200 compounds or so, about 480 (22%) were called active. Not all results are given here. Potency and affinity values are given separately. Unmarked numbers belong to inactive results. No rule for the calls is given here.", "data": [{"assay": "S. Typhimurium GFP fluorescence dose response in modified counterscreen for PhoP regulon inhibitor project (AID 1981);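 also: 0% = induced DMSO wells and 100% = uninduced wells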", "settings": "4 h; series mostly up to 150 µM; inhibition: at the top concentration", "units": {"inhibition": "%"}, "values": [{"smiles": "O=C1CC(c2ccco2)CC(O)=C1C=Nc1cc(Cl)cc(Cl)c1", "note": "(stereo not drawn)", "inhibition": 4.95}, {"smiles": "Cc1cccc(NC(=O)c2cc(N3C(=O)CCC3=O)ccc2Cl)n1", "inhibition": -10.7}, {"smiles": "Cc1oc(CC(C)C)c(CN2CCCC2)c1C(=O)O", "inhibition": 3.44}, {"smiles": "Cn1ncc(N=Cc2ccccc2O)c1C(=O)Nc1ccccc1", "inhibition": -4.37}, {"smiles": "O=C(Cc1cccs1)Nc1nc2c(s1)CCCC2", "inhibition": -17.5}, {"smiles": "Cn1cccc1C1NC(=O)c2c(sc3c2CCC(C(C)(C)C)C3)N1", "note": "(stereo not drawn)", "inhibition": 5.09}, {"smiles": "Cc1c(NS(=O)(=O)c2ccc(N(C)C3CCCCC3)c([N+](=O)[O-])c2)c(=O)n(-c2ccccc2)n1C", "inhibition": 8.27}, {"smiles": "CCCCOc1ccc(NC(=O)Nc2nnc(C)s2)cc1", "inhibition": -0.03}, {"smiles": "COc1cccc2[nH]c3c(N4CCN(Cc5ccc6c(c5)OCO6)CC4)ncnc3c12", "inhibition": 11.1}, {"smiles": "O=C(NCc1cccs1)Nc1cccs1", "inhibition": -6.17}, {"smiles": "O=C1C2CCCN2c2ccc(S(=O)(=O)N3CCOCC3)cc2N1Cc1ccccc1F", "note": "(stereo not drawn)", "inhibition": 8}, {"smiles": "O=C(c1cccc(S(=O)(=O)N2CCOCC2)c1)N1CCCC1", "inhibition": -6.02}, {"smiles": "Cc1ccc(/C=C/C(=O)c2ccccc(=O)c2O)cc1C", "inhibition": 15.5}, {"smiles": "O=C(CSc1nncs1)Nc1ccc2c(c1)OCCO2", "inhibition": -10.3}, {"smiles": "Cc1cccc(C)c1Nc1nnc(SCC(=O)Nc2sccc2C#N)s1", "inhibition": -5.47}, {"smiles": "COc1ccccc1N1CCN(C/C(O)=C(\\C#N)c2nc(-c3ccccc3)cs2)CC1", "inhibition": 38.2}, {"smiles": "COc1ccc(CN2CCOCC2)cc1Br", "inhibition": -4.59}, {"smiles": "Cc1sc(NC(=O)c2ccco2)c(CN2CCN(c3ccc(F)cc3)CC2)c1C", "inhibition": -1.58}, {"smiles": "O=C(CCN1CCN(c2ccc(F)cc2)CC1)Nc1ccccc1F", "inhibition": -7.81}, {"smiles": "COc1ccc(C(=O)Oc2c(CN3CCOCC3)cc(Cl)c3cccnc23)cc1", "inhibition": -4.17}, {"smiles": "CNc1ncc(Cc2ccccc2)s1", "inhibition": -5.18}, {"smiles": "COC(=O)c1[nH]c2ccc(C)cc2c1NC(=O)Nc1ccc(OC)cc1", "inhibition": 15.2}, {"smiles": "CC(=O)Nc1ccc(S(=O)(=O)N2CCC(n3cnc4cc(F)ccc43)CC2)cc1", "inhibition": -8.65}, {"smiles": "CC(=O)c1c(C)n([O-])c2ccccc2[n+]1=O", "inhibition": 1.77}, {"smiles": "O=C(CSc1nc2[nH]ncc2c(=O)[nH]1)N1CCCCC1", "inhibition": -11.2}, {"smiles": "Cc1ccc2nc(C(F)OC(F)(F)F)[nH]c2c1", "note": "(stereo not drawn)", "inhibition": -19.4}, {"smiles": "Nc1cccc(-c2nc3ccc(N)cc3s2)c1", "inhibition": 22.6}, {"smiles": "O=[N+]([O-])/C=C/c1cc2ccccc2[nH]1", "inhibition": 32.9}, {"smiles": "CCN(CC)CCN(Cc1cc2cc3c(cc2[nH]c1=O)OCCO3)C(=O)NC1CCCCC1", "inhibition": -14.5}, {"smiles": "c1ccc(Oc2cc(-c3ccccc3)ncn2)cc1", "inhibition": 2.31}, {"smiles": "COc1ccc(CN2C(=O)Cc3c2nc(N)c2c(N)nc(N4CCCCC4)c(C#N)c32)cc1", "inhibition": 25.6}, {"smiles": "C=COC(=O)CSc1snc(SCC(=O)OC)c1C#N", "inhibition": -13}, {"smiles": "Cc1cccc2nc(CSc3nc4ccccc4o3)cn12", "inhibition": 1.89}, {"smiles": "O=C(Cc1ccccc1)NC1c2ccccc2-c2ccccc21", "inhibition": -8.08}, {"smiles": "O=C(CSCc1ccccc1)Nc1ccc2c(c1)OCO2", "inhibition": -12.3}, {"smiles": "O=C(NCc1ccco1)C1CC(=O)N(CCc2ccccc2)C1", "note": "(stereo not drawn)", "inhibition": -2.95}, {"smiles": "Cn1cccc1CC(=O)NNC(=S)Nc1ccc(Cl)cc1", "inhibition": 1.77}, {"smiles": "NC1=NC(=Nc2ccc(Br)cc2)c2ccccc21", "inhibition": -1.28}, {"smiles": "N#C/C=C(/N)c1ccc(Br)cc1", "inhibition": 7.34}, {"smiles": "O=c1c(Cl)c(Cl)cnn1-c1ccccc1", "inhibition": 12.9}, {"smiles": "O=C(Cc1cn2ccsc2n1)Nc1ccccc1Oc1ccccc1", "inhibition": -11.4}, {"smiles": "N#CC1=C(N)N=C(SCc2cccc3ccccc23)C(C(N)=O)C12CCCCC2", "note": "(stereo not drawn)", "inhibition": 34.8}, {"smiles": "CCCCn1c(/N=C/c2ccccc2NS(=O)(=O)c2ccc(C)cc2)nc2ccccc21", "inhibition": 15.6}, {"smiles": "CCOC(=O)C1=C(c2ccccc2)NC(SC)=C(C#N)C1c1ccco1", "note": "(stereo not drawn)", "inhibition": 4.7}, {"smiles": "FC(F)(F)c1cccc(NC(=S)NCCN2CCOCC2)c1", "inhibition": -26}, {"smiles": "Nc1nc(CSc2nc3ccccc3[nH]2)nc(N2CCOCC2)n1", "inhibition": -4.29}, {"smiles": "CN1/C(=C\\C=N\\NC(=O)c2ccccc2Br)C(C)(C)c2ccccc21", "inhibition": 3.5}, {"smiles": "CC(C)=CCN1CCN(Cc2ccoc2)CC1CCO", "note": "(stereo not drawn)", "inhibition": -23.8}, {"smiles": "COc1ccc(N2C(=O)[C@@H]3[C@H](C2=O)[C@H]2c4ccccc4C=CN2[C@@H]3C(=O)Nc2ccccc2)cc1", "inhibition": 12.3}, {"smiles": "COc1ccc(C(C(=O)NC2CCCC2)N(C(=O)c2ccoc2C)c2cc(C)cc(C)c2)cc1", "note": "(stereo not drawn)", "inhibition": -16.8}, {"smiles": "Cc1cc(C)nc(Nc2ccc(N3CCCC3)cc2)n1", "inhibition": 35.5}, {"smiles": "Cc1ccc(Nc2nc(N)nc(CC#N)n2)cc1", "inhibition": 12.2}, {"smiles": "CSc1nnc(NC(=O)CCc2ccccc2)s1", "inhibition": 31.3}, {"smiles": "CCOC(=O)C(C)/C(C)=N/NC(=O)c1cc2ccccc2cc1O", "note": "(stereo not drawn)", "inhibition": 35}, {"smiles": "CCN(CC)CCOc1ccc2c(c1)C(=NNC(=O)c1ccccn1)c1cc(OCCN(CC)CC)ccc1-2", "inhibition": 21.5}, {"smiles": "O=C1CC(N2CCN(Cc3ccccc3)CC2)C(=O)N1c1ccccc1", "note": "(stereo not drawn)", "inhibition": -3.65}, {"smiles": "NC(=O)c1c(N)sc2c1CCCCC2", "inhibition": -4.1}, {"smiles": "COc1cccc(C2CC(c3ccccc3OC)n3nc(N)nc3N2)c1", "note": "(stereo not drawn)", "inhibition": -9.32}, {"smiles": "COc1ccc(CC(=O)n2nc(-c3ccccc3)nc2NCc2ccco2)cc1", "inhibition": -5.7}, {"smiles": "CCn1c(Cc2ccccc2)nnc1SCC(=O)Nc1ccc(S(N)(=O)=O)cc1", "inhibition": -19.4}, {"smiles": "C/C(=N\\NC(=O)c1c(Cl)c(C)nn1C)c1cccc(NC(=O)COc2ccc(Cl)cc2)c1", "inhibition": 0.33}, {"smiles": "Cc1cccc(C)c1OCC(=O)Nn1c(COc2ccccc2)nc2ccccc2c1=O", "inhibition": -24.9}, {"smiles": "COc1cccc(/C=N/n2c(C)nc3ccccc3c2=O)c1O", "inhibition": 2.55}, {"smiles": "C=CCNC(=O)c1ccc(N(C)S(=O)(=O)c2ccc(OC)cc2)cc1", "inhibition": 4.47}, {"smiles": "O=C(Nc1nc2ccc(SC(F)F)cc2s1)c1ccc2c(c1)S(=O)(=O)c1ccccc1C2=O", "inhibition": -4.49}, {"smiles": "Oc1ccc(Nc2nc(-c3cccs3)cs2)cc1", "inhibition": 30.8}, {"smiles": "COC(=O)c1cc(C)nc2c1C(=O)C(=O)C=C2N1CCOCC1", "inhibition": 7.24}, {"smiles": "Nc1ccc(Nc2ccccc2N)cc1", "inhibition": 19}, {"smiles": "Nc1ccc(Nc2ccccc2)c(Cl)c1", "inhibition": 3.59}, {"smiles": "O=C(OCC(=O)c1ccc(S(=O)(=O)N2CCCC2)cc1)C1=COCCO1", "inhibition": 5.66}, {"smiles": "O=C(NC(NC(=S)Nc1ccc(Cl)c(Cl)c1)C(Cl)(Cl)Cl)c1ccco1", "note": "(stereo not drawn)", "inhibition": -7.65}, {"smiles": "O=C(NCc1ccco1)c1ccc(Br)s1", "inhibition": -1.93}, {"smiles": "CCCCN(C)C(=O)c1cn(C)c2ccc(S(=O)(=O)N(C)C)cc2c1=O", "inhibition": 5.65}, {"smiles": "CCOC(=O)c1cnc(SCC(=O)Nc2ccc(N3CCOCC3)c(Cl)c2)nc1N", "inhibition": -2.55}, {"smiles": "Cc1nc(NCc2ccc3c(c2)OCO3)c2oc3ccccc3c2n1", "inhibition": -17.7}, {"smiles": "COc1ccc(/C=C/C(=O)NCCc2nc3ccccc3[nH]2)cc1", "inhibition": 8.18}, {"smiles": "CCCCn1c(/N=C/c2c[nH]c3ccccc23)nc2ccccc21", "inhibition": 15.1}, {"smiles": "O=C1CCc2cc(S(=O)(=O)N3CCN(c4cccc(Cl)c4)CC3)ccc2N1", "inhibition": -2.32}, {"smiles": "C=CCN(C(=O)c1cccc(S(=O)(=O)N2CCN(C)CC2)c1)c1nc(-c2ccccc2)cs1", "inhibition": -7.5}, {"smiles": "O=C(CCC(=O)c1cccs1)OCC(=O)N1CCN(S(=O)(=O)c2ccccc2)CC1", "inhibition": -8.31}, {"smiles": "O=C1c2ccccc2C(=O)N1CCCc1nc2ccccc2c(=O)n1Cc1ccco1", "inhibition": -21.1}, {"smiles": "O=C(NCCc1cn2ccccc2n1)c1ccccc1F", "inhibition": 2.71}, {"smiles": "O=C(c1ccco1)[C@@H]1[C@@H]2C(=O)N(c3ccc(F)cc3)C(=O)[C@@H]2[C@H]2C=Cc3ccccc3N21", "inhibition": 29.2}, {"smiles": "Clc1ccc(-c2csc3ncnc(N4CCc5ccccc5C4)c23)cc1", "inhibition": -12.2}, {"smiles": "CCCCN(C(=O)NC(=O)Nc1nc2ccc(OC)cc2s1)S(C)(=O)=O", "inhibition": 17}, {"smiles": "c1csc(C2Nc3ccccc3-c3nc4ccccc4n32)c1", "note": "(stereo not drawn)", "inhibition": 19.2}, {"smiles": "c1ccc(CSc2snnc2-c2ccccc2)cc1", "inhibition": -3.35}, {"smiles": "O=C(Cc1c[nH]c2ccccc12)N/N=C/c1ccc(F)cc1", "inhibition": -10.3}, {"smiles": "O=c1[nH]c(NNC(=S)NCc2ccccc2)nc2c1C1(CCCCC1)Cc1ccccc1-2", "inhibition": 0.42}, {"smiles": "CN(C(=O)c1cccc(C#N)c1)c1nnc(-c2cnccn2)s1", "inhibition": -4.29}, {"smiles": "COc1ccc(-c2ccccc2)cc1NCc1ccccc1C", "inhibition": -12.8}, {"smiles": "CC(=O)Nc1cccc(-c2csc(Nc3cccc(C)n3)n2)c1", "inhibition": -15.6}, {"smiles": "CCOC(=O)C1=C(C)NC(=O)NC1c1ccsc1", "note": "(stereo not drawn)", "inhibition": 1.33}, {"smiles": "CCOC(=O)C(NC(=O)c1cccc(Cl)c1)(OCc1ccccc1)C(F)(F)F", "note": "(stereo not drawn)", "inhibition": 0.14}, {"smiles": "Cc1ccc(C(=O)N2CC3(C(C)C)CN(C(=O)c4ccc(C)cc4)CC(C(C)C)(C2)C3=O)cc1", "inhibition": -13.8}, {"smiles": "CCN(CC)S(=O)(=O)c1cccc(C(=O)NC(Cc2c[nH]c3ccccc23)c2nnc3n2CCC3)c1", "note": "(stereo not drawn)", "inhibition": -22}, {"smiles": "O=C(N/N=C/c1ccco1)c1cccc(S(=O)(=O)Nc2ccccc2Cl)c1", "inhibition": 4.33}, {"smiles": "Cc1ccc(-n2c(C)cc(/C=N/NC(N)=S)c2C)cc1", "inhibition": 14.2}, {"smiles": "CCn1c2ccccc2c2cc(/C=N/NC(=O)c3ccccc3)ccc21", "inhibition": 20.8}, {"smiles": "O=C(/C=C\\c1ccco1)Nc1nc(-c2ccccc2)cs1", "inhibition": 1.32}, {"smiles": "COc1cccc(OC)c1C(=O)NC(=S)Nc1cc(-c2nc3ccccc3[nH]2)ccc1Cl", "inhibition": -22.6}, {"smiles": "Cc1[nH]c2ccccc2c1/C=N/Nc1ccc(F)cc1F", "inhibition": 13.6}, {"smiles": "N#Cc1nc(-c2cccs2)oc1NCCCN1CCOCC1", "inhibition": 9.92}, {"smiles": "c1ccc(Nc2cc(Nc3ccccc3)[nH]n2)cc1", "inhibition": -0.38}, {"smiles": "Oc1c(Br)cc(Br)cc1C=NCc1ccccc1", "inhibition": 16.4}, {"smiles": "Cc1ccc(-n2sc3ccccc3c2=O)cc1S(=O)(=O)N1CCCCC1", "inhibition": 32.3}, {"smiles": "Cc1ccc(C)c(-c2nc3ccc(N)cc3[nH]2)c1", "inhibition": 15.5}, {"smiles": "c1ccc(CCNc2nc3ccccc3s2)cc1", "inhibition": -7.07}, {"smiles": "CC(=O)Nc1ccc(C(=O)N2CCN(C(=O)c3ccco3)CC2)cc1", "inhibition": 0.79}, {"smiles": "Cc1cccnc1N(C(=O)Nc1ccccc1)C1=NCC(C)(C)S1", "inhibition": 2.03}, {"smiles": "CN1C(=O)/C(=C/c2cccn2-c2ccc3ccccc3c2)C(=O)NC1=S", "inhibition": -0.34}, {"smiles": "CCOc1cc(/C=C2/NC(=O)N(CC(=O)Nc3cccc(C)c3)C2=O)ccc1OC", "inhibition": -16.1}, {"smiles": "COc1ccc(C(C)C)cc1S(=O)(=O)Nc1ccc(Cl)cn1", "inhibition": -22.6}]}]}
